TEAD-YAP block = TEAD-YAP interaction inhibition; 1.4% of 640,000 active; AID 1259422; HEK-TIYL cells, TEAD-Gal4/YAP UAS-luciferase luminescence; inhibition, % at 9.12 µM; in the data active = inhibition above about 32%;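 also: 0% = median of test compound wells and 100% = reference inhibitor wells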
GPR151 activ = activators of human GPR151; activation, % at 11.2 µM; PathHunter beta-arrestin GPR151 cells, luminescence; 1% of 650,000 active; Q8TDV0; in the data active = activation above about 4.9%;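 also: 0% = median of compound wells and 100% = cells with positive control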
Target sequence (Q8TDV0 whole entry, looked up): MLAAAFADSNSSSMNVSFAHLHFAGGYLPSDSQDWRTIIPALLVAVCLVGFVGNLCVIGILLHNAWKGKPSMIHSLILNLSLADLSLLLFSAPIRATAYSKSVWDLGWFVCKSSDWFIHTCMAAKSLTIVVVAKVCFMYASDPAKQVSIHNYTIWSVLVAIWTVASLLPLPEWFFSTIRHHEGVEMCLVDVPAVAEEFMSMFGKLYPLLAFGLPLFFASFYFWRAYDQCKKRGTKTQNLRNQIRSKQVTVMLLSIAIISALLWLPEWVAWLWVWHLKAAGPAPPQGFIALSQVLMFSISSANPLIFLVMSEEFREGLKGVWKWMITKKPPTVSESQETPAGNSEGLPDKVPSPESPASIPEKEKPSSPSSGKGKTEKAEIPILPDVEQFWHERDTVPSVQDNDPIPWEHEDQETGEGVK
MITF primary = human MITF inhibition, primary screen; AID 1259374; O75030; inhibition, % at 2.6 µM; AlphaScreen MITF homodimerization, bead proximity signal; 0.91% of 650,000 active; in the data active = inhibition above about 50%;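 also: 0% = vehicle wells with protein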
FBW7 act = human FBW7 E3 ligase activation, primary screen. 0.13% of 650,000 active. Q969H0. AlphaScreen FBW7–phospho-cyclin E peptide binding, activator screen. AID 1259310. normalized activity (activation), % at 26.1 µM; in the data active = normalized activity above about 1.9%;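 also: purified mutant Fbw7 with reduced substrate affinity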
GPR151 confirm = human GPR151 activation, confirmation screen | shares compounds with GPR151 activ | GPR151 PathHunter beta-arrestin cells, luminescence, 90 min; % of EA-reagent control over plate median | activation, % at 11.2 µM | 6,700 tested, under 10 active | AID 1508609;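 active = mean percent activation across replicates above the confirmation screen cutoff of 4.91%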
GPR119 ag = counter-screen for GPR151 activators: effect on human GPR119; AID 1508611; GPR119 PathHunter beta-arrestin cells, luminescence, 90 min; 0 = compound-well median, 100 = enzyme-acceptor control; shares compounds with GPR151 activ; 0.3% of 6,700 active; activation, % at 11.2 µM;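 active = mean percent activation in the counterscreen above 29.09%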;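 also: counterscreen on off-target GPR119 to flag nonselective hits from the GPR151 activator screen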
The depositor's hits bear a star. Shown are actives, neighbours in structure and some others; about 3.4% of the full set was active somewhere.

Screening CC(C)n1c(Nc2ccc3ncccc3c2)nc2c(NCCN3CCOCC3)ncnc21 returned TEAD-YAP block -4, GPR151 activ 6.4*, MITF primary 14, FBW7 act 0, GPR151 confirm 0 and GPR119 ag 0.
`Cc1c(C(=O)N2CCCCC2C)sc2ncnc(N3CCN(c4ccccc4F)CC3)c12` (stereo unspecified) gave TEAD-YAP block -11, GPR151 activ 0, MITF primary -1 and FBW7 act 0.
For CCOc1ccc(NC(=O)NCc2nc(-c3cccnc3)n[nH]2)cc1 the results were TEAD-YAP block 8, GPR151 activ 1, MITF primary 7 and FBW7 act 1.
For Cc1c(NC(=O)Cc2ccc(Cl)cc2)c(=O)n(-c2ccccc2)n1C the results were TEAD-YAP block 16, GPR151 activ 0, MITF primary -23 and FBW7 act 0.
Screening COc1ccc(CCNC(=O)c2cnc(Nc3nccc4ccccc34)s2)cc1 returned TEAD-YAP block 0, GPR151 activ 5.8*, MITF primary 18, FBW7 act 0, GPR151 confirm 0 and GPR119 ag -8.
O=C1CSC(=S)N1/N=C/c1ccccc1OS(=O)(=O)c1ccccc1 was read as TEAD-YAP block 5, GPR151 activ -1, MITF primary 12 and FBW7 act 0.
CCN(CCO)c1ccc(NC2=C(NC(C)=O)C(=O)c3ccccc3C2=O)cc1 was read as TEAD-YAP block 61*, GPR151 activ 5.1*, MITF primary 8, FBW7 act 0, GPR151 confirm 0 and GPR119 ag 12.
COc1cccc(CN2CCN(C(=O)c3cccc(F)c3)CC2)c1 was read as TEAD-YAP block 10, GPR151 activ 1, MITF primary 44 and FBW7 act 0.
COc1cccc(-n2c(SCC(=O)N3CCc4ccccc43)nnc2-c2ccncc2)c1 was read as TEAD-YAP block 11, GPR151 activ 6.4*, MITF primary 5, FBW7 act 0, GPR151 confirm 0 and GPR119 ag -1.
COc1ccccc1C(NC(=O)c1cnccn1)c1nccn1C (stereo unspecified) was read as TEAD-YAP block 1, GPR151 activ 0, MITF primary 10 and FBW7 act 1.
For CCOc1cc(/C=C/c2[nH]c(=O)[nH]c(=O)c2[N+](=O)[O-])ccc1O the results were TEAD-YAP block 1, GPR151 activ 6.5*, MITF primary 3, FBW7 act 0, GPR151 confirm 0 and GPR119 ag -5.
For Cc1c(NC(=O)c2cc(-c3ccc(Cl)c(Cl)c3)on2)c(=O)n(-c2ccccc2)n1C the results were TEAD-YAP block 1, GPR151 activ 8.5*, MITF primary -10, FBW7 act 0, GPR151 confirm 0 and GPR119 ag 2.
c1ccc(-c2ccccc2OCCCCN2CCNCC2)cc1 was read as TEAD-YAP block -3, GPR151 activ -2, MITF primary 49 and FBW7 act -1.
`CCCN1C(=O)/C(=C2\SC(=S)N(CCOC)C2=O)c2ccccc21` gave TEAD-YAP block 8, GPR151 activ 5.6*, MITF primary 11, FBW7 act 0, GPR151 confirm 1 and GPR119 ag -4.
`COc1cccc(Nc2nc(N3CCN(c4cccc(Cl)c4)CC3)nc3c2cnn3C)c1` gave TEAD-YAP block 1, GPR151 activ 1, MITF primary 10 and FBW7 act 0.
O=C(COc1ccccc1)N1C(=O)c2ccccc2S1(=O)=O was read as TEAD-YAP block 2, GPR151 activ 5.2*, MITF primary 10, FBW7 act 0, GPR151 confirm 1 and GPR119 ag 2.
Cc1ccccc1Nc1nc2nonc2nc1N/N=C/c1ccc(F)cc1 was read as TEAD-YAP block 6, GPR151 activ 1, MITF primary 2 and FBW7 act 0.
Screening NC(=O)c1ccc(Nc2cc(-c3ccccc3)ccn2)cc1 returned TEAD-YAP block -78, GPR151 activ 0, MITF primary 11 and FBW7 act 1.
O=C1CC(c2nnc(Cc3ccccc3Cl)o2)CN1c1ccccc1 (stereo unspecified) was read as TEAD-YAP block 6, GPR151 activ 5.5*, MITF primary -12, FBW7 act 0, GPR151 confirm 0 and GPR119 ag -10.
`CCN1/C(=C/c2ccc3cc(NC(C)=O)ccc3[n+]2CC)Sc2cc(C)ccc21` gave TEAD-YAP block 15, GPR151 activ 0, MITF primary 25 and FBW7 act 0.
CCOC(=O)N1CCc2c(sc(NC(=O)c3ccc(Br)s3)c2C#N)C1 was read as TEAD-YAP block 3, GPR151 activ 9.1*, MITF primary 9, FBW7 act 0, GPR151 confirm 0 and GPR119 ag 5.
For O=C(c1ccc(CS(=O)(=O)Cc2ccc(F)cc2)o1)N1CCCCC1 the results were TEAD-YAP block -3, GPR151 activ 5.3*, MITF primary 7, FBW7 act 0, GPR151 confirm 0 and GPR119 ag -8.
For CCOc1ccc(-n2nc(C(=O)N3CCC(C)CC3)c3ccccc3c2=O)cc1 the results were TEAD-YAP block -3, GPR151 activ 0, MITF primary -4 and FBW7 act 0.
CC(=O)c1cc(F)c(N2CCN(C(=O)c3cc(F)c(F)cc3[N+](=O)[O-])CC2)cc1C was read as TEAD-YAP block 4, GPR151 activ 5.3*, MITF primary 3, FBW7 act 0, GPR151 confirm 0 and GPR119 ag 4.
For CN(CC(=O)NN)S(=O)(=O)c1ccc(Cl)cc1 the results were TEAD-YAP block -9, GPR151 activ 6.3*, MITF primary 5, FBW7 act 0, GPR151 confirm 1 and GPR119 ag 10.
For Cn1c(Nc2nc(NCc3nc4ccccc4[nH]3)c3ncn(-c4ccccc4)c3n2)nc2ccccc21 the results were TEAD-YAP block 19, GPR151 activ 0, MITF primary 10 and FBW7 act 0.
For CCN(CC)c1nc(Nc2nc3ccccc3n2C)nc(NC2CC2)n1 the results were TEAD-YAP block 6, GPR151 activ 7.5*, MITF primary 17, FBW7 act 0, GPR151 confirm 0 and GPR119 ag 1.

Screens (PubChem)
